The first assay deals with T1, Proteasome subunit beta (Trypanosoma cruzi) (UniProt O96673).
T1 sequence (whole entry): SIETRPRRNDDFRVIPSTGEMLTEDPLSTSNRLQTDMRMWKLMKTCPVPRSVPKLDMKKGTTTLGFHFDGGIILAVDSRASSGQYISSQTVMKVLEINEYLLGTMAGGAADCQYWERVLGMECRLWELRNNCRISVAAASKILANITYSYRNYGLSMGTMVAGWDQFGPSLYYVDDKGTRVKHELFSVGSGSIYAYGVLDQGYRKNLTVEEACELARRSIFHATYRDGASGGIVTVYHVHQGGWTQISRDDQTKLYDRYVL
The experiment in a line: Trypanosoma cruzi proteasome chymotrypsin-like activity (TcProtChymo) assay. In kind it is functional. Details: scale not given: in the data most compounds retested in dose-response had high values. The settings on record: 9.37 µM.
On to `Cc1cccc(CN2C(=O)CCC23CCN(Cc2cccn2C)CC3)n1`, for which the Percent Effect came out at 16.9%.
For `CN(C(=O)CN1CCOC(Cn2cccn2)C1)c1nccs1` (stereo not drawn), the Percent Effect stood at 11.8%.
On to `c1cc(-c2nc(CN3CCn4c(nnc4C4CC4)C3)cs2)cs1`, for which the Percent Effect was determined as 5.55%.
Turning to `CS(=O)(=O)NCC1CCCN(C(=O)COCC(F)(F)F)C1` (stereo not drawn), the Percent Effect was 6.57%.
Take `COc1ccc(-c2nc(CN3CCc4c(ncn4C)C3)cs2)cc1`: the Percent Effect was found to be 13.4%.
For `Cc1cccc(CN2CCC3(CCN(c4ccccn4)C3)C2=O)c1` (stereo not drawn), the Percent Effect was 14%.
Consider `CCCC(C)C(=O)N1CCC(n2cccc2C(=O)OC)CC1` (stereo not drawn), for which the Percent Effect is 2.46%.
Turning to `O=C(NCC1CCOC1)Nc1ccc(OCC(F)(F)F)nc1` (stereo not drawn), the Percent Effect is 7.76%.
As to `Cc1ncc(-c2ccnc(N3CCN(C)CC3)n2)c(-c2cccnc2)n1`, the Percent Effect worked out at 8.57%.
`Cc1cc(OCC(=O)N2CCCC(c3noc(C)n3)C2)no1` (stereo not drawn): the Percent Effect was determined as 19.8%.
Consider `COc1ccc(OCCN(C)C(=O)NC(C)c2nncn2C)cc1` (stereo not drawn), for which the Percent Effect was determined as 15.3%.
As to `CCc1ccsc1C(=O)N1CCN(C(=O)CC(F)(F)F)CC1`, the Percent Effect was found to be 10.5%.
For the compound `CC(C(=O)N1CCCC1)N1CCC(c2nccn2Cc2cscn2)CC1` (stereo not drawn), the Percent Effect is 13%.
Turning to `CCC(=O)N1CCC(O)(c2ncc(OC)nc2OC)CC1`, the Percent Effect worked out at 9.03%.
The same measure, in the same setting: then `O=C(c1cc(Cl)c2c(c1)OCCO2)N1CCCC(n2cncn2)C1` (stereo not drawn), with 1.78%.
As to `CN(C)CC1CN(Cc2nnc(-c3ccccc3Cl)o2)CCO1` (stereo not drawn), the Percent Effect is 15.7%.
The same measure, in the same setting: the result for `Cc1ccc(OCC(O)CN2CCC(Cn3cccn3)CC2)cc1` (stereo not drawn) reads 7.89%; that for `COCCN1CCCN(C(=O)NC(C)Cn2ccnc2)CC1` (stereo not drawn), -0.702%; that for `CCc1nc(C2CCCN2C(=O)c2ccoc2C)no1` (stereo not drawn), 2.3%.
With `COc1cc(CNCc2ccc(NC(=O)NC(C)C)cc2)cc(OC)c1`, the Percent Effect came to 16.1%.
Consider `Cc1cc(NC(=O)N(CC2CCOC2)C2CC2)no1` (stereo not drawn), for which the Percent Effect amounted to 6.7%.
Regarding `COc1ccc(F)cc1C(=O)N(C)Cc1cc(C)on1`, the Percent Effect came to 14.1%.
On the same count and under the same terms, the result for `CN(C)C(=O)N1C[C@H]2CCC[C@@]2(COc2ccccn2)C1` reads 10.9%.
The same measure, in the same setting: the result for `COc1ncc(C2CC(=O)NCc3nc4ccccn4c32)cn1` (stereo not drawn) reads 6.34%; that for `Cn1nc2c(cc1=O)CN(Cc1nc(C(C)(C)C)no1)CC2`, 6.19%.
The same measure, in the same setting: then `Fc1cnc(N2CCOCC3(CCCN(c4nncs4)C3)C2)nc1` (stereo not drawn), with 10.5%.
Take `CN1CCCn2c(nc(CNC(=O)c3ccsc3)cc2=O)C1`: the Percent Effect came to 5.56%.
Regarding `Cc1ccc(-c2nc(CN3CCn4c(nnc4C4CC4)C3)co2)cc1`, the Percent Effect was found to be 9.92%.
Take `O=c1cc(Cn2cncn2)nc2n1CCCN(CC1CC1)C2`: the Percent Effect was 9.09%.
On to `CC(c1nc(C2CC2)no1)N1CCN(Cc2ccsc2)CC1` (stereo not drawn), for which the Percent Effect amounted to 3.67%.
Consider `O=c1c2ccccc2nc2n1C(CSc1ccc(Cl)cc1Cl)CN2` (stereo not drawn), for which the Percent Effect amounted to 13.3%.
The same measure, in the same setting: the result for `CCc1cc(O)nc(C2CCCN2C(=O)c2cc(C)no2)n1` (stereo not drawn) reads 11.3%; that for `CN(C)C(=O)CCC(=O)NCc1cccnc1-n1cnc2ccccc21`, -1.03%; that for `CCc1nccn1C1CCCN(C(=O)Cc2ccc(OC)c(F)c2)C1` (stereo not drawn), 7.38%.
On to `CC(=O)N1C[C@@H](c2ccsc2)[C@@H]2CN(Cc3ccccc3)CC[C@@H]21`, for which the Percent Effect was 12.2%.
With `CN(C)CC1CN(Cc2coc(-c3ccccc3Cl)n2)CCO1` (stereo not drawn), the Percent Effect came to 10.6%.
Turning to `CCNC(=O)[C@@H]1C[C@@H](NC(=O)Cc2ccncc2)CN1Cc1ccsc1`, the Percent Effect worked out at 11.6%.
In the case of `CC(C)(C)C(O)CN1CCN(C(=O)c2cccc3[nH]ncc23)CC1` (stereo not drawn), the Percent Effect stood at 20.4%.
For the compound `CC(C)c1cc(N2CCN(c3ccc(O)cc3)CC2)n2nccc2n1`, the Percent Effect stood at 19.7%.

For a further assay, the species on record is Homo sapiens. Kind of assay: To identify inhibition of the IFN signalling (Jak-Stat) pathway via expression of an eGFP reporter gene under the control of an IFN-stimulated response element (ISRE) containing MxA promoter. Format: functional. Details: scale not given: direction of the effect not stated beside the values. Conditions: 30 µM. On the technique in general: A reporter such as luciferase makes a cellular process visible.
For the compound `Cc1cccc(CN2C(=O)CCC23CCN(Cc2cccn2C)CC3)n1`, the Percent Effect is 23.5%.
`CN(C(=O)CN1CCOC(Cn2cccn2)C1)c1nccs1` (stereo not drawn): the Percent Effect is -5.33%.
On to `c1cc(-c2nc(CN3CCn4c(nnc4C4CC4)C3)cs2)cs1`, for which the Percent Effect is 21.9%.
On to `CS(=O)(=O)NCC1CCCN(C(=O)COCC(F)(F)F)C1` (stereo not drawn), for which the Percent Effect came to 9.12%.
With `COc1ccc(-c2nc(CN3CCc4c(ncn4C)C3)cs2)cc1`, the Percent Effect was 18.6%.
For the compound `Cc1cccc(CN2CCC3(CCN(c4ccccn4)C3)C2=O)c1` (stereo not drawn), the Percent Effect was determined as 11.4%.
`CCCC(C)C(=O)N1CCC(n2cccc2C(=O)OC)CC1` (stereo not drawn): the Percent Effect was determined as 31%.
`O=C(NCC1CCOC1)Nc1ccc(OCC(F)(F)F)nc1` (stereo not drawn): the Percent Effect amounted to 17.4%.
Regarding `Cc1ncc(-c2ccnc(N3CCN(C)CC3)n2)c(-c2cccnc2)n1`, the Percent Effect was 8.85%.
On to `Cc1cc(OCC(=O)N2CCCC(c3noc(C)n3)C2)no1` (stereo not drawn), for which the Percent Effect worked out at 17.5%.
For the compound `COc1ccc(OCCN(C)C(=O)NC(C)c2nncn2C)cc1` (stereo not drawn), the Percent Effect amounted to 17.3%.
For the compound `CCc1ccsc1C(=O)N1CCN(C(=O)CC(F)(F)F)CC1`, the Percent Effect is -19.1%.
For the compound `CC(C(=O)N1CCCC1)N1CCC(c2nccn2Cc2cscn2)CC1` (stereo not drawn), the Percent Effect amounted to 3.46%.
Regarding `CCC(=O)N1CCC(O)(c2ncc(OC)nc2OC)CC1`, the Percent Effect stood at 8.31%.
Consider `O=C(c1cc(Cl)c2c(c1)OCCO2)N1CCCC(n2cncn2)C1` (stereo not drawn), for which the Percent Effect stood at 6.76%.
On the same count and under the same terms, then `CN(C)CC1CN(Cc2nnc(-c3ccccc3Cl)o2)CCO1` (stereo not drawn), with 9.96%.
For the compound `Cc1ccc(OCC(O)CN2CCC(Cn3cccn3)CC2)cc1` (stereo not drawn), the Percent Effect is -3.3%.
Regarding `COCCN1CCCN(C(=O)NC(C)Cn2ccnc2)CC1` (stereo not drawn), the Percent Effect amounted to 8.17%.
Still for that read-out and setting: the result for `CCc1nc(C2CCCN2C(=O)c2ccoc2C)no1` (stereo not drawn) reads 17.4%; that for `COc1cc(CNCc2ccc(NC(=O)NC(C)C)cc2)cc(OC)c1`, 33.6%.
Regarding `Cc1cc(NC(=O)N(CC2CCOC2)C2CC2)no1` (stereo not drawn), the Percent Effect turned out to be 21.8%.
In the case of `COc1ccc(F)cc1C(=O)N(C)Cc1cc(C)on1`, the Percent Effect was found to be 21.1%.
In the case of `CN(C)C(=O)N1C[C@H]2CCC[C@@]2(COc2ccccn2)C1`, the Percent Effect came to 6.85%.
In the case of `COc1ncc(C2CC(=O)NCc3nc4ccccn4c32)cn1` (stereo not drawn), the Percent Effect worked out at 3.05%.
With `Cn1nc2c(cc1=O)CN(Cc1nc(C(C)(C)C)no1)CC2`, the Percent Effect was determined as 21.4%.
On to `Fc1cnc(N2CCOCC3(CCCN(c4nncs4)C3)C2)nc1` (stereo not drawn), for which the Percent Effect was -23.8%.
With `CN1CCCn2c(nc(CNC(=O)c3ccsc3)cc2=O)C1`, the Percent Effect is -5.79%.
On the same count and under the same terms, the result for `Cc1ccc(-c2nc(CN3CCn4c(nnc4C4CC4)C3)co2)cc1` reads -8.93%; that for `O=c1cc(Cn2cncn2)nc2n1CCCN(CC1CC1)C2`, -6.93%; that for `CC(c1nc(C2CC2)no1)N1CCN(Cc2ccsc2)CC1` (stereo not drawn), 3.35%.
For the compound `O=c1c2ccccc2nc2n1C(CSc1ccc(Cl)cc1Cl)CN2` (stereo not drawn), the Percent Effect is 32.9%.
With `CCc1cc(O)nc(C2CCCN2C(=O)c2cc(C)no2)n1` (stereo not drawn), the Percent Effect was found to be 20.5%.
Still for that read-out and setting: the result for `CN(C)C(=O)CCC(=O)NCc1cccnc1-n1cnc2ccccc21` reads -10.5%; that for `CCc1nccn1C1CCCN(C(=O)Cc2ccc(OC)c(F)c2)C1` (stereo not drawn), 13%.
Regarding `CC(=O)N1C[C@@H](c2ccsc2)[C@@H]2CN(Cc3ccccc3)CC[C@@H]21`, the Percent Effect turned out to be 12.3%.
Still for that read-out and setting: the result for `CN(C)CC1CN(Cc2coc(-c3ccccc3Cl)n2)CCO1` (stereo not drawn) reads 3.83%; that for `CCNC(=O)[C@@H]1C[C@@H](NC(=O)Cc2ccncc2)CN1Cc1ccsc1`, -2.37%.
Take `CC(C)(C)C(O)CN1CCN(C(=O)c2cccc3[nH]ncc23)CC1` (stereo not drawn): the Percent Effect is 1.83%.
Regarding `CC(C)c1cc(N2CCN(c3ccc(O)cc3)CC2)n2nccc2n1`, the Percent Effect was determined as 0.905%.
